SSB-PriA inh = blocks PriA binding to SSB C-terminal tail | AID 1272365 | AlphaScreen SSBct-PriA binding, biotinylated peptide | hit rate 0.6% among 430,000 | inhibition, % at 33 µM; in the data active = inhibition mostly above about 37%, no sharp cut-off; inactive = mostly below about 20%;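 also: plate controls were negative control peptide for no effect and reference peptide for full effect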
SARS 3CLpro inh-1 = SARS-CoV 3CLpro protease inhibition. hit rate 0.14% among 290,000. inhibition, % at 6 µM. recombinant SARS-CoV 3CLpro, quenched FRET peptide cleavage. AID 1706; in the data active = inhibition above about 12%
MazEF act = increases E. coli MazEF RNase cleavage of RNA. activation, % at 20 µM. FAM/BHQ RNA-DNA oligo cleavage fluorescence, 5 h. hit rate 0.32% among 350,000. P0AE70; in the data active = activation above about 50%
Target sequence (P0AE70 whole entry, looked up): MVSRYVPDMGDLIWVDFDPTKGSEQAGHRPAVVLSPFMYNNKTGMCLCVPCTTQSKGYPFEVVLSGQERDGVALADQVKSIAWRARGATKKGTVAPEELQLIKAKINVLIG
Y pestis TopoI = blocks Yersinia pestis topoisomerase I activity; activity, % at 10 µM; Y. pestis Topo-I cleavage product accumulation, plate reader; AID 504884; hit rate 0.064% among 360,000; in the data active = activity above about 50%, passing the limit was not always enough
SARS 3CLpro inh-2 = confirmation of SARS coronavirus 3C-like protease inhibitors; shares compounds with SARS 3CLpro inh-1; QFRET protease activity assay, 3CLpro; inhibition, % at 6 µM; hit rate 36% among 380; AID 1879; in the data active = inhibition above about 13%
The depositor's hits bear a star; . = no result given. Rows were chosen to be rich in hits. Some 0.9% of all compounds tested hit in one or more screens of this group.

SMILES	SSB-PriA inh	SARS 3CLpro inh-1	MazEF act	Y pestis TopoI	SARS 3CLpro inh-2
Cn1cnc2cc(OC(=O)c3ccccc3)ccc21	-3.7	14.8*	0.8	3.2	10.3
COCC(=O)N1CCCc2ccc(NS(=O)(=O)c3cccc(C)c3)cc21	0.0	.	.	.	.
O=C(Nc1c2c(nn1-c1cccc(Cl)c1)CS(=O)(=O)C2)c1ccc2c(c1)OCO2	0.3	12.6*	1.3	7.0	1.3
COc1cc(OC)c(OC)cc1/C=C1\Oc2cc(OCC(=O)N3Cc4ccccc4C[C@H]3C(=O)O)ccc2C1=O	-3.6	12.5*	-75.1	-3.0	4.1
C#CCSc1nnc(-c2cccc3ccccc23)o1	-87.1	-1.1	0.1	-4.2	.
CC(C)CNS(=O)(=O)c1ccc(CCC(=O)Nc2cc(Cl)ccc2Oc2ccccc2)cc1	-2.2	12.4*	6.8	34.8	0.8
COc1ccc(NC(=O)c2ccc(C(=O)Nc3ccc(OC)cc3OC)cc2)c(OC)c1	-4.1	2.5	-9.2	6.8	.
Cc1ccc(C(=O)Oc2ccc3c(c2)ncn3C)cc1	-6.9	21.8*	-0.6	11.9	31.3*
COc1cc(OC)c(OC)cc1/C=C1/C(=O)NC(=O)N(Cc2ccccc2)C1=O	-1.0	0.1	-14.9	-8.6	.
Cc1nc(C)n([C@@H](C)CC(=O)O)n1	-17.0	.	.	.	.
Cc1ccc(C(=O)OCc2cc3ccccc3[nH]c2=O)cc1	-12.7	2.9	6.9	7.2	.
CC(C)(C)CC(C)(C)NC(=O)Nc1ccc(F)cc1	-11.0	.	.	.	.
COc1ccccc1NC(=O)CN1C(=O)CC(c2cccs2)CC1=O	-14.0	.	.	.	.
O=C(Oc1ccc2cccc(OC(=O)N3CCOCC3)c2c1)N1CCOCC1	-6.5	12.6*	-6.9	0.8	-1.4
Cn1c(=O)c(NCCO)c2c3c(cccc31)C(=O)c1ccccc1-2	0.6	-279.7	-490.0	-3.6	.
O=C(CN1CCSCC1)N1CCc2[nH]c3ccc(Br)cc3c2C1	.	21.9*	.	.	75.2*
CCOC(=O)c1scc(-c2ccc(C)cc2)c1S(=O)(=O)Nc1cccc(C)c1C	-14.0	.	.	.	.
CC(=O)N(C)c1ccc(NS(=O)(=O)c2cc(Cl)ccc2Cl)cc1	-16.1	13.5*	-1.5	1.1	-1.5
O=C(O)CCC(=O)NCCn1c(-c2ccccc2)csc1=Nc1ccccc1	-5.4	-0.4	-0.9	7.4	.
C(=Cc1c[nH]c2ccccc12)c1ccc2ccccc2n1	-8.5	.	6.1	-18.0	.
Cn1cnc2cc(NC(=O)c3ccc(Cl)cc3)ccc21	-16.4	32.6*	-4.4	-1.4	31.5*
CC(=O)Nc1ccc(NS(=O)(=O)c2cc(Cl)ccc2Cl)cc1	-6.9	-2.1	4.5	1.9	.
O=C(CSC1=Nc2cccnc2Nc2ccccc21)Nc1cccc(F)c1	24.0	.	.	.	.
COc1ccc(/C(N)=N/OC(=O)CSc2ccccc2)cc1OC	.	12.7*	-5.4	-5.9	-1.2
O=C(Nc1nc(-c2cccc([N+](=O)[O-])c2)cs1)c1cccc([N+](=O)[O-])c1C(=O)O	2.3	17.5*	4.0	5.2	5.5
SMILES	SSB-PriA inh	SARS 3CLpro inh-1	MazEF act	Y pestis TopoI	SARS 3CLpro inh-2
CCc1cccc(CC)c1N(COC)C(=O)Cn1nnc2ccccc21	-8.3	12.3*	17.8	9.4	13.4*
CCC(=O)Nc1sccc1C(N)=O	-10.0	.	.	.	.
COc1ccc(/C=N/NC(=O)Cn2nnc3ccccc32)cc1OC	.	12.5*	7.5	2.3	16.5*
Cc1ccc(S(=O)(=O)c2cnc(N3CCC(C)CC3)nc2N)cc1	-9.0	.	.	.	.
Cc1cc(S(=O)(=O)NCCC(CCO)c2ccccc2)ccc1F (configuration not stated)	-4.0	.	.	.	.
Cc1ccc(C(=O)NC(C#N)=C(Cl)Cl)cc1	-5.1	13.0*	0.2	.	0.8
CN(CCc1ccccc1)C(=O)c1cc(COc2cccc(C(F)(F)F)c2)on1	-52.2	13.1*	-1.6	28.7	6.6
Cc1cc(C)n(C(=O)c2ccc(C)c(Br)c2)n1	-28.4	13.9*	-2.7	5.6	13.4*
Cc1noc(NS(=O)(=O)c2ccc(NC(=O)c3oc4ccc(Cl)cc4c3C)cc2)c1C	13.1	12.3*	4.6	16.7	6.7
COC(=O)N1CCc2ccc(NS(=O)(=O)CC34CCC(CC3=O)C4(C)C)cc2C1 (configuration not stated)	-14.0	.	.	.	.
COC(=O)N1CCC(CNS(C)(=O)=O)CC1	-1.0	.	.	.	.
COc1cc(C(=O)Nc2ccc(N3CCN(C(=O)c4ccc(C)cc4)CC3)cc2)cc(OC)c1OC	6.9	14.2*	5.9	4.7	0.3
Cc1ccc(C(=O)Nc2cccc(C(=O)NN=Cc3ccc(O)cc3)c2)cc1	1.5	.	.	.	.
CC(=O)c1ccc(NC(=O)CN2CCC(Cn3c(C(F)(F)F)nc4ccccc43)CC2)cc1	-8.0	.	.	.	.
CS(=O)(=O)N1CCCC(C(=O)Nc2nc(-c3ccc(F)cc3)cs2)C1 (configuration not stated)	-13.0	.	.	.	.
CC(=O)Nc1ccc(S(=O)(=O)Nc2ccc(Nc3ccc(-n4ccc(C)n4)nn3)cc2)cc1	-8.0	.	.	.	.
CC1CCCN(c2ccc(C(=O)Nc3ccc4c(c3)OCO4)cc2[N+](=O)[O-])C1 (configuration not stated)	9.9	-1.9	4.6	3.7	.
CC(=O)n1cc(N(C(=O)CCl)c2ccc(Cl)cc2)c2ccccc21	-5.2	12.8*	4.1	22.3	34.6*
Cc1ccc(C)c(S(=O)(=O)N2CCN(C(=O)c3ccc(N4CCCC4)c([N+](=O)[O-])c3)CC2)c1	35.6	12.8*	4.6	36.7	4.6
COc1ccccc1CN(C)CC(=O)Nc1cccc(S(=O)(=O)N2CCCC2)c1	-3.0	.	-10.5	18.8	.
CC(C)c1ccc(NC(=O)CSc2nc3ccsc3c(=O)n2Cc2ccc(C(=O)O)cc2)cc1	-20.4	13.3*	-2.3	18.2	5.2
O=C(CSc1nnc(-c2ccco2)o1)N1CCCC1	-10.0	.	.	.	.
COC(=O)c1ccc2c(c1)[nH]c(=S)n1c3ccccc3nc21	-24.0	.	.	.	.
CC1=Nc2cccc3cccc(c23)N1C	7.2	12.7*	6.9	-7.9	-5.1
Cc1ccc(C(=O)NC(=C(Cl)Cl)S(=O)(=O)c2ccccc2)cc1	-0.7	21.2*	3.4	-6.7	27.8*
SMILES	SSB-PriA inh	SARS 3CLpro inh-1	MazEF act	Y pestis TopoI	SARS 3CLpro inh-2
Cc1cccn2c(=O)c3cc(C(=O)NCCc4ccccc4)c(=N)n(Cc4ccco4)c3nc12	-2.7	1.8	6.2	3.1	.
NNC(=O)c1ccc(N2CCc3ccccc32)c([N+](=O)[O-])c1	25.3	6.5	2.3	-11.5	.
O=C(c1cncc(Br)c1)N1CCN(S(=O)(=O)c2ccccc2C(F)(F)F)CC1	-8.6	17.1*	9.0	-5.4	12.0
CC(C)c1ccc(NC(=O)CSc2cccc3cccnc23)cc1	41.5	.	.	.	.
COc1ccccc1NC(=O)CSc1nnc(Cn2ccc(=O)[nH]c2=O)o1	-15.0	.	.	.	.
Cc1cc(CCNC(=O)C2c3ccccc3Oc3ccccc32)on1	1.0	.	.	.	.
COCCOC(=O)/C(C#N)=C/c1cn(Cc2ccccc2)nc1-c1cccnc1	7.7	15.8*	-1.9	15.4	1.8
O=C1Nc2ccccc2Oc2ccc(NS(=O)(=O)c3ccc(Cl)s3)cc21	9.0	.	.	.	.
Cc1cc(=O)oc2cc(NC(=O)c3ccccc3OC(F)F)ccc12	-9.3	13.1*	4.2	-1.5	-1.5
COC(=O)CC1COc2ccccc2N1C(=O)/C=C/c1ccccc1 (configuration not stated)	-10.4	45.7*	7.7	2.3	-1.3

Compound activity as filed in PubChem.
